For experiment [1], the system named is PRMT1 (protein arginine N-methyltransferase 1). Kind of experiment: small molecules binding arginine methyltransferase PRMT1 – biochemical, small-molecule microarray, 635 nm fluorescence, primary screen (AID 1088).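 Also: binding of Prmt1 protein to compounds spotted on small-molecule microarray slides.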 Particulars: higher = more signal.
A short description of experiment [2]: growth effects on S. cerevisiae YJM789 – YJM789 clinical isolate, OD600, 24 h, basal, primary screen (AID 1089).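 Also: growth of clinical yeast isolate S. cerevisiae YJM 789 seeded 1000 cells per well; test concentration not given here.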 Particulars: higher = more signal, called active from +8 up or from −8 down.
Experiment [3] is described as follows: S. pombe growth modifiers, basal conditions – strain 972, OD600, 24 h, no modulator, primary screen (AID 1090).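 Also: basal condition with compound alone and no growth modifier present; test concentration not given here.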 Particulars: S. pombe 972 growth, higher = more signal, called active from +8 up or from −8 down.
Experiment [4] is described as follows: budding yeast growth modifiers under rapamycin – strain BY4716, OD600, 96 h, primary screen (AID 1091). Also: test concentration not given here. Particulars: S. cerevisiae BY4716 + rapamycin, higher = more signal, called active from +8 up or from −8 down.
Experiment [5] concerns the target Torsin-1A-interacting protein 2 (Homo sapiens) (UniProt Q8NFQ8). Kind of experiment: small molecules binding lysate-expressed LULL1 – cell lysate, human LULL1 lysate, 635/667 nm fluorescence, primary screen (AID 1092).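 Also: probe is lysate of COS7 cells overexpressing human LULL1; score merges per-feature 667 nm fluorescence with signal-to-noise.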 The settings on record: small-molecule microarray, hLULL1 lysate binding, 635 nm fluorescence; higher = more signal.
Experiment [6] in a line: optical density change of DRC41 E. coli – strain DRC41, OD650, 24 h, E. coli filamentation project, primary screen (AID 1093).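 Also: MC1000 strain lacking acrAB efflux and sulA so SOS filamentation is blocked; test concentration not given here.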 Particulars: E. coli DRC41 growth, higher = more signal, called active from +8 up or from −8 down.
The nature of experiment [7]: probe aLefty2 binding to arrayed compounds – biochemical, biotinylated probe, 635/667 nm fluorescence, primary screen (AID 1094).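 Also: score merges spot fluorescence near 667 nm with spot signal-to-noise ratio.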 The settings on record: small-molecule microarray, higher = more signal.
Experiment [8] concerns Noggin (protein binding on small-molecule microarray). Kind of experiment: small molecules binding Noggin protein – biochemical, 635/667 nm fluorescence, primary screen (AID 1095).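 Also: score merges 667 nm feature fluorescence with signal to noise over triplicate slides.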 Particulars: 635 nm fluorescence, higher = more signal.
Experiment [9] deals with Neurogenic locus notch homolog protein 3 (Homo sapiens) (UniProt Q9UM47). Kind of experiment: small molecules binding NOTCH3 protein – biochemical, 635/667 nm fluorescence, primary screen (AID 1096). The settings on record: small-molecule microarray, 635 nm fluorescence, higher = more signal.
Neurogenic locus notch homolog protein 3 (Homo sapiens), sequence (Q9UM47 whole entry, looked up): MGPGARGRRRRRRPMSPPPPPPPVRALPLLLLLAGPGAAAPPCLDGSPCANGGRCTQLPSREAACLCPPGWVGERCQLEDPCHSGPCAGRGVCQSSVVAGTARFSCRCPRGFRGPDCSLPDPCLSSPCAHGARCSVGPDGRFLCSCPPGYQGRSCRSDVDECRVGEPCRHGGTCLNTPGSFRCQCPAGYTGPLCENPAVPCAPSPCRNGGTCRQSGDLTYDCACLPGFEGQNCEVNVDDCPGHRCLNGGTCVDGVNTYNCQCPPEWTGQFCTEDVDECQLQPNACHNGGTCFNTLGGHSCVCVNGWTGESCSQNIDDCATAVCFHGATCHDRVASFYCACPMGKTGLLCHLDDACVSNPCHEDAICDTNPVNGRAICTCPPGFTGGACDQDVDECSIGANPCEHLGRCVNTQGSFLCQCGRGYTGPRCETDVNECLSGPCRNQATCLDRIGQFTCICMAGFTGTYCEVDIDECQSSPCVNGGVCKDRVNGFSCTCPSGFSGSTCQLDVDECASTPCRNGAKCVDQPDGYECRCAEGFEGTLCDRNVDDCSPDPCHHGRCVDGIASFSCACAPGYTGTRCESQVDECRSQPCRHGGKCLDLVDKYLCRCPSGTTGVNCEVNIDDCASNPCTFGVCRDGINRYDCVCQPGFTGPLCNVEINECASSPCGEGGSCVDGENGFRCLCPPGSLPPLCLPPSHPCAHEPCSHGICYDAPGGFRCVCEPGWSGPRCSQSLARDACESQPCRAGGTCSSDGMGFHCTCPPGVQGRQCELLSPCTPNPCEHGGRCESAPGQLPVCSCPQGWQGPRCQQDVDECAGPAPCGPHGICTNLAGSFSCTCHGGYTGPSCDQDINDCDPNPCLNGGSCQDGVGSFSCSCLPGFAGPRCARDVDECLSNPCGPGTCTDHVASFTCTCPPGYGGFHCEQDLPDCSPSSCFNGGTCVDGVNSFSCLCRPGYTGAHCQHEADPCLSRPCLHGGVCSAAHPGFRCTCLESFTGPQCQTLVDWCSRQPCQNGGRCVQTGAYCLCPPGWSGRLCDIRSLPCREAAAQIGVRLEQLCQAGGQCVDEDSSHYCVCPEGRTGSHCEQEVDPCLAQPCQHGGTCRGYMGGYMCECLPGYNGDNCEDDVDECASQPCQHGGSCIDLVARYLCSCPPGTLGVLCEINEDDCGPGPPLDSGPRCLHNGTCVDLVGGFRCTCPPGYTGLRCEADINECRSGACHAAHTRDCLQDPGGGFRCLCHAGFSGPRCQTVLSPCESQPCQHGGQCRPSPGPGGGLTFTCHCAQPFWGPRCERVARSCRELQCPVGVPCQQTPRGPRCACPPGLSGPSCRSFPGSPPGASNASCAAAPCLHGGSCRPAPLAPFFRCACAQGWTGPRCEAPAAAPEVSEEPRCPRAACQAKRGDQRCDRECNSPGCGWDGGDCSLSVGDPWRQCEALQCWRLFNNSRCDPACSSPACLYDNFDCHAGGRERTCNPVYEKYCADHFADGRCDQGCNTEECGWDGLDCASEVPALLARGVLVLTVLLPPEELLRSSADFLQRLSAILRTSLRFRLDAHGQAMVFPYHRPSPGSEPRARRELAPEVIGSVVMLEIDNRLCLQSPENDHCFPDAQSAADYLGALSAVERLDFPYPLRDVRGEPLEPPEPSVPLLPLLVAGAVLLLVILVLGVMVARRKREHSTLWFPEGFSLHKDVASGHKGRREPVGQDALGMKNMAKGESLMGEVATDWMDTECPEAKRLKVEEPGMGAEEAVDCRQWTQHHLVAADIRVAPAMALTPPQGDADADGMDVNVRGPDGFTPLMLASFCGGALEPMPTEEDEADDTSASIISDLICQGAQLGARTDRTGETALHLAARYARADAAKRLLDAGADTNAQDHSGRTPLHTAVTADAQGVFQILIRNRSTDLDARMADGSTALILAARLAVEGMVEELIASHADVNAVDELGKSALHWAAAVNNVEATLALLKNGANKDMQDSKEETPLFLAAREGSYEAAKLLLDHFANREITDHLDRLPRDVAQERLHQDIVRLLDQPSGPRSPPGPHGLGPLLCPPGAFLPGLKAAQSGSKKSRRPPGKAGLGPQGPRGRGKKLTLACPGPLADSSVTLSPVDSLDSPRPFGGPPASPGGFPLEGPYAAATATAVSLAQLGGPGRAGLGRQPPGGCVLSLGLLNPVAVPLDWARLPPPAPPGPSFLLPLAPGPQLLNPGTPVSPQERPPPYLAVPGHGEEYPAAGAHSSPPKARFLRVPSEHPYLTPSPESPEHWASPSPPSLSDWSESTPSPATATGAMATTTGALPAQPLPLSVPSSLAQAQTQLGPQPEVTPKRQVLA
Experiment [10] is described as follows: probe aEGFR binding to arrayed compounds – biochemical, biotinylated probe, 635/667 nm fluorescence, primary screen (AID 1097).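 Also: probe is a biotinylated anti-EGFR antibody binding compounds printed on slides; score combines fluorescence near 667 nm and signal to noise of each spot.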 The settings on record: small-molecule microarray, higher = more signal.

The results in this text go back to PubChem BioAssay.

Each structure is given as a SMILES string. The source made the active and inactive calls.

Torsin-1A-interacting protein 2 (Homo sapiens), sequence (Q8NFQ8 whole entry, looked up): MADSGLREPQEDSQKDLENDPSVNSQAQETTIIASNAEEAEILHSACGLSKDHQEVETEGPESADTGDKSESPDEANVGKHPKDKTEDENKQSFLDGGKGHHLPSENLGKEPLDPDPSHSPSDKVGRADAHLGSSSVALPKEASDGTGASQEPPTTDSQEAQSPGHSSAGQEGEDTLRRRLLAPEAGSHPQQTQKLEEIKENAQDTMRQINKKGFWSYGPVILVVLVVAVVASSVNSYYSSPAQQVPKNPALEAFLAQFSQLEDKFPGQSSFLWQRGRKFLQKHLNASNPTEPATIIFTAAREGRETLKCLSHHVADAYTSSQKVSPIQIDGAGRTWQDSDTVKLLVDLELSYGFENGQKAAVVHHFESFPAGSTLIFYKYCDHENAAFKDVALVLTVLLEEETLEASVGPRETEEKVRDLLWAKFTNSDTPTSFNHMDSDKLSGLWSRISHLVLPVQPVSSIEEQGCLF

As for `CC(C)N1CC=CC23O[C@@H]4C=CCCOC(=O)C4[C@H]2C(=O)N(CCCCCCO)[C@@H]3C1=O` (stereo not given in full), the composite z-score in experiment [1] was 0.613; in [5], 1.94; in [7], -0.233; in experiment [8], -0.984; in [9] it was -0.0917; in [10], -0.297. Besides, the z-score in experiment [2] was 0.653 (inactive); in [3] it was 0.159 (inactive); in [4], 0.121 (inactive); in experiment [6] it was -0.0822 (inactive).

Turning to `CN(C)c1ccc(C(O)C2C=CC3C(=O)N(c4ccccc4)C(=O)C3N2Nc2ccccc2F)cc1` (stereo not given), the composite z-score is 1.09 in experiment [1]; 2.21 in experiment [5]; -0.166 in [7]; -0.318 in experiment [8]; 0.443 in experiment [9]; 0.0904 in experiment [10]. Also, the z-score in [2] is 0.0194 (inactive); in experiment [3] it was -13.6 (active); in experiment [4] it was 1.7 (inactive); in [6] it was -0.457 (inactive).

As for `COc1ccc(-c2nc3c(c4c2C[C@H](C)OC4)CN(CCC(C)C)CC3)cc1`, the composite z-score is 1.31 in experiment [1]; 1.5 in experiment [5]; -0.142 in experiment [7]; 0.501 in experiment [8]; 0.982 in [9]; 0.167 in [10]. Also, the z-score in experiment [2] was 0.382 (inactive); in experiment [3], -0.692 (inactive); in experiment [4], 0.0635 (inactive); in experiment [6] it was 0.618 (inactive).

Turning to `COc1ccccc1CN1C(=O)c2ccccc2[C@@]2(Cc3ccccc3N(C(C)C)C2=O)[C@@H]1c1ccc(CO)cc1`, the composite z-score in [1] is 0.303; in experiment [5], -0.114; in experiment [7] it was -0.0999; in experiment [8] it was -0.0723; in [9], -0.186; in experiment [10] it was -0.194. The z-score in [2] is -1.69 (inactive); in experiment [3], -0.373 (inactive); in experiment [4] it was -1.34 (inactive); in experiment [6], 1.26 (inactive).

For the compound `C=C(/C(=C/C[C@H](OC(C)=O)c1ccc(OCCO)cc1)c1cnc2ccccc2c1)C(C)C`, the composite z-score in experiment [1] was 1.44; in [5], 1.67; in [7] it was -0.062; in experiment [8], 1.58; in experiment [9], 1.1; in experiment [10], -0.204. Also, the z-score in [2] was -1.75 (inactive); in experiment [3], -2.26 (inactive); in experiment [4], -1.03 (inactive); in experiment [6], 1.19 (inactive).

For `O=C1[C@H]2[C@H]3[C@H](O)[C@H](O)CC(=NOC[C@@H](O)COCc4ccco4)[C@H]3CC[C@H]2C(=O)N1C1CCCCC1`, the composite z-score in experiment [1] is 1.1; in [5], -0.522; in [7], -0.0841; in [8], 1.19; in experiment [9], 0.214; in experiment [10], -0.0141. In addition, the z-score in [2] is 0.432 (inactive); in [3] it was -0.299 (inactive); in experiment [4], 0.356 (inactive); in experiment [6], -0.263 (inactive).

As for `CC(C)c1ccc(NN2C(C(O)c3ccc4c(c3)OCO4)C=CC3C(=O)N(c4ccccc4)C(=O)C32)cc1` (stereo not given), the composite z-score in [1] is 1.21; in experiment [5], 3.5; in [7], 0.304; in experiment [8], 1.01; in experiment [9], 1.1; in [10] it was -0.0845. The z-score was -0.0261 (inactive) in experiment [2], 0.0855 (inactive) in experiment [3], 0.599 (inactive) in experiment [4] and 0.0026 (inactive) in experiment [6].

As for `CCOc1ccc(N2C(=O)/C(=C/C=C/c3ccccc3OC)S(=O)(=O)C2c2cccc([N+](=O)[O-])c2)cc1` (stereo not given), the composite z-score is -0.167 in [1]; 0.236 in experiment [5]; -0.0342 in experiment [7]; 0.39 in experiment [8]; 0.638 in [9]; -0.103 in [10]. Also, the z-score is -3.8 (inactive) in experiment [2], -3.13 (inactive) in experiment [3], 0.648 (inactive) in experiment [4] and 0.841 (inactive) in [6].

In the case of `O=C1O[C@@H](c2ccccc2)[C@@H](c2ccccc2)N2[C@@H](c3ccc(O)cc3)[C@]3(C(=O)Nc4ccccc43)[C@@H](C(=O)O)[C@H]12`, the composite z-score in [1] is 1.24; in experiment [5] it was 2.45; in [7] it was -0.0753; in [8], -0.335; in experiment [9], 0.166; in experiment [10] it was -0.041. Moreover, the z-score in experiment [2] is 0.462 (inactive); in [3] it was -0.253 (inactive); in experiment [4] it was -0.408 (inactive); in [6], 1.14 (inactive).

Consider `CCOC(=O)NN=C1C[C@@H](O)[C@@H](O)[C@@H]2[C@@H]3C(=O)N(C4CCCCC4)C(=O)[C@@H]3CC[C@@H]12`, for which the composite z-score in experiment [1] was -0.319; in experiment [5] it was 0.156; in experiment [7] it was -0.028; in [8], 0.257; in experiment [9] it was 0.324; in experiment [10], -0.0329. For the same compound, the z-score was -1.33 (inactive) in experiment [2], -0.895 (inactive) in experiment [3], -0.495 (inactive) in experiment [4] and 0.637 (inactive) in experiment [6].

Take `CN(C)C(=O)[C@@]1(Cc2ccccc2)N=C(c2ccc(OCCCO)cc2)O[C@H]1c1ccccc1CN=[N+]=[N-]`: the composite z-score in experiment [1] amounted to 1.56; in experiment [5], 3.17; in [7], 0.578; in experiment [8], 0.801; in experiment [9], 0.969; in [10] it was 0.361. The z-score is -1.88 (inactive) in [2], -0.31 (inactive) in [3], 0.477 (inactive) in [4] and 0.73 (inactive) in experiment [6].

In the case of `c1ccc(C2NCCc3c2[nH]c2ccccc32)cc1` (stereo not given), the composite z-score in experiment [1] was -0.339; in experiment [5] it was 0.872; in experiment [7], -0.126; in experiment [8], 0.388; in [9] it was -0.246; in experiment [10], 0.122. The z-score in experiment [2] was -0.272 (inactive); in experiment [3], -2.36 (inactive); in experiment [4], -0.962 (inactive); in experiment [6], -0.937 (inactive).

`CCN1C(=O)[C@H]2[C@H]3[C@H](O)[C@H](O)CC(=NOCc4ccccc4)[C@H]3CC[C@H]2C1=O`: the composite z-score is -0.204 in [1]; 0.21 in experiment [5]; -0.386 in experiment [7]; 0.863 in experiment [8]; 0.469 in [9]; -0.0953 in experiment [10]. The z-score is -0.896 (inactive) in [2], -0.337 (inactive) in experiment [3], -0.262 (inactive) in experiment [4] and 0.632 (inactive) in experiment [6].

`COC(=O)[C@@]1(Cc2ccc(F)cc2)[C@H]2c3cc(C(=O)N(C)C)n(Cc4ccc(OC)c(OC)c4)c3C[C@H]2CN1C(=O)c1ccccc1`: the composite z-score in [1] was -1.32; in experiment [5] it was 1.54; in experiment [7], 0.498; in [8] it was -0.344; in experiment [9] it was -0.309; in experiment [10], 0.365. For the same compound, the z-score in experiment [2] is 0.0573 (inactive); in experiment [3], -0.636 (inactive); in [4], -0.249 (inactive); in [6], -0.31 (inactive).

Consider `CC1(C)OCC(C(O)C2=CCCCC2=O)CO1` (stereo not given), for which the composite z-score in experiment [1] is 1.56; in experiment [5], 0.231; in [7], -0.0478; in experiment [8] it was 0.986; in experiment [9], 1.06; in experiment [10], 0.0688. Moreover, the z-score in [2] is 0.209 (inactive); in experiment [3] it was -0.0255 (inactive); in [4], 0.856 (inactive); in experiment [6] it was -0.449 (inactive).

For the compound `COC(=O)CC1OC1[C@H](C)[C@@H](OC)C(C)C` (stereo not given in full), the composite z-score was 0.12 in experiment [1]; -0.481 in [5]; 0.121 in [7]; 0.291 in experiment [8]; -0.556 in experiment [9]; -0.151 in experiment [10]. Moreover, the z-score is -0.132 (inactive) in experiment [2], -4.41 (inactive) in experiment [3], 1.24 (inactive) in [4] and 0.453 (inactive) in experiment [6].

As to `CC(C)CN1CCc2nc(-c3ccccc3)c3c(c2CC1)CO[C@@H](C)C3`, the composite z-score in experiment [1] is -0.36; in [5] it was -0.39; in experiment [7], 0.061; in experiment [8], 0.364; in experiment [9], 0.0668; in [10], 0.0657. In addition, the z-score in [2] is 0.175 (inactive); in [3] it was -0.327 (inactive); in [4], -0.378 (inactive); in experiment [6] it was 0.102 (inactive).
